Test in all cases: NCI-60 one-dose screen, 48 h (100 = growth as untreated, 0 = no growth, -100 = all killed)
Details in all cases: 10 µM unless noted

Test [1] concerns NCI-H226 lung.
In test [2] the test system is NCI-H322M lung.
Test [3] deals with HOP-62 NSCLC.
In test [4] the test system is NCI-H460 lung.
Test [5] concerns HOP-92 NSCLC.
In test [6] the test system is NCI-H522 lung.
Test [7] has as its system A549/ATCC NSCLC.
The test system of test [8] is 786-0 renal.
Test [9] relates to COLO 205 colon.
The subject of test [10] is DU-145 prostate.
Test [11] has as its system K-562 leukemia.
Test [12] concerns MALME-3M melanoma.
For test [13], the system named is MDA-MB-231 breast.
Test [14] has as its system RXF 393 renal.
For test [15], the system named is SF-268 CNS.
Test [16] concerns SF-295 CNS.
In test [17] the test system is SF-539 CNS.
In test [18] the test system is UACC-257 melanoma.
Test [19] concerns M14 melanoma.
In test [20] the test system is HCT-15 colon.

Each structure is given as a SMILES string. About 83,000 compounds went through this panel and 20% of them were active in at least one assay; those are over-represented in the sample as a whole.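 96-well plates, one dose, 48 hours. Percent growth reported; active if below 10.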 Unmarked numbers belong to inactive results. The source made the active and inactive calls.

With `Cc1nc2cnc(N)c(C#Cc3cncc(C(=O)Nc4ccc(Cl)c(C(F)(F)F)c4)c3)c2nc1C`, the growth in [1] was 26.7%; in test [2], 64.9%; in test [3], 56.8%; in test [4], 53.8%; in [5] it was -23.9% (active); in test [6], 89.5%. The growth in test [7] was 56.6%; in [8], 64.3%; in test [9] it was 28.5%; in test [10], 69.4%; in test [11] it was -15% (active); in [12], 39.9%. For the same molecule, the growth was 7.63% (active) in [13]; -18% (active) in test [14]; 52.6% in test [15]; 88.5% in [16]; -12.9% (active) in test [17]; 77.7% in test [18]. For the same molecule, the results for the growth in test [19] and in test [20] were 29.9% and 52.6%, respectively.
As for `O=C1Nc2ccc(Cl)cc2/C1=C/c1ccc(OCC(=O)c2ccc(Br)cc2)cc1`, the growth in test [1] was 78.7%; in test [2] it was 84.7%; in [3], 68.4%; in test [4] it was 94.7%; in [5], 72%; in test [6], 95.9%. Further, the growth is 102% in [7]; 103% in test [8]; 98.5% in test [9]; 103% in test [10]; 102% in [11]; 84.5% in test [12]. For the same molecule, the growth is 76.2% in test [13]; 114% in test [14]; 94% in test [15]; 99.9% in test [16]; 102% in [17]; 100% in test [18]. Further, the growth was 95.6% in test [19] and 99.2% in [20].
`O=C1[C@H]2Cc3c([nH]c4ccccc34)[C@@H](c3ccc(Br)cc3)N2C(=O)CN1C1CCN(Cc2ccccc2)CC1`: the growth in test [1] is 39.5%; in [2] it was 67%; in test [3] it was 54%; in test [4] it was 30%; in test [5] it was 28.9%; in test [6], -36.7% (active). For the same molecule, the growth was 20.7% in test [7]; 41.1% in test [8]; 12.7% in test [9]; 38.8% in test [10]; -28.2% (active) in [11]; 62.2% in test [12]. Further, the growth in test [13] was 49%; in [14] it was 42.7%; in test [15], 37.5%; in test [16] it was 32.4%; in test [17], 65.4%; in test [18] it was 53.3%. For the same molecule, the growth in [19] is 35.8%; in test [20], 15.8%.
For `COc1cc(/C=C/C(=O)c2cc(OC)c(OC)c(OC)c2)ccc1OCc1ccccc1`, the growth in test [1] is 48.6%; in [2], 45.5%; in test [3], 40.8%; in [4], 22.4%; in test [5], 58.4%; in [6] it was 49.3%. The growth in test [7] was 38.8%; in test [8] it was 40.1%; in test [9], 93.4%; in test [10] it was 27.2%; in test [11], 10.2%; in test [12], 63.1%. Further, the growth in [13] is 47.7%; in [14] it was 75%; in test [15] it was 43.3%; in test [16] it was 50.8%; in test [17] it was 8.77% (active); in [18], 68.9%. Also, the growth in [19] was 65.7%; in test [20], 13.3%.
As to `C[C@@H](Nc1c(C#N)cnc2ccc(-c3cnc(N)nc3)cc12)c1ccccc1`, the growth in [1] was 18.8%; in test [2] it was -6.52% (active); in [3] it was 31.1%; in test [4], 13.3%; in test [5] it was -10.5% (active); in test [6], -2.38% (active). The growth in test [7] is 15.8%; in test [8], 13.5%; in test [9] it was 17.3%; in [10], 12.8%; in test [11] it was 16.2%; in [12], 8.07% (active). Also, the growth in test [13] is 17.9%; in [14], -4.27% (active); in test [15], 16.5%; in test [16] it was 2.02% (active); in [17], 3.05% (active); in test [18], 33.5%. Moreover, the growth in [19] was 21.3%; in test [20], 9.79% (active).
As for `CN(C)S(=O)(=O)c1oc(-c2ccccc2)nc1C#N`, the growth in test [1] was 98.2%; in test [2] it was 99.6%; in test [3] it was 99.6%; in test [4], 109%; in test [5], 74.2%; in test [6] it was -64.7% (active). For the same molecule, the growth in test [7] is 105%; in test [8], 66.1%; in [9] it was 75.9%; in [10] it was 34.7%; in [11], 5.64% (active); in [12], -23.6% (active). For the same molecule, the growth in test [13] is 52.2%; in test [14], 39%; in test [15], 116%; in test [16], 99.3%; in [17] it was 84.4%; in test [18] it was 103%. Moreover, the growth in [19] was 27.5%; in [20], -11.6% (active).
Regarding `COc1ccc(NC2=C(Cl)C(=O)C(C)=C(C)C2=O)cc1OC`, the growth in test [1] was 92.6%; in test [2], 101%; in test [3] it was 99.6%; in test [4], 96%; in [5], 130%; in [6], 84.7%. The growth is 87.2% in test [7]; 107% in [8]; 110% in test [9]; 104% in test [10]; 60% in test [11]; 99.7% in test [12]. The growth in [13] is 44.9%; in test [14], 108%; in [15] it was 93.5%; in [16], 101%; in test [17], 94.7%; in [18], 95.1%. Also, the growth in test [19] was 95.7%; in test [20], 96.1%.
As for `CC(C)(C)Nc1nc2c(OCCc3ccccc3)cccn2c1-c1ccc(O)cc1`, the growth in test [1] is 63%; in test [2], 89.9%; in test [3] it was 80.3%; in test [4], 45.8%; in test [5] it was 28.3%; in [6], 57.5%. The growth in [7] is 48.6%; in [8] it was 73.3%; in test [9], 85.6%; in test [10], 97.3%; in [11], 17.4%; in test [12] it was 62.5%. For the same molecule, the growth in test [13] is 79.6%; in test [14], 21.2%; in test [15], 91.3%; in [16] it was 36%; in test [17], 72.9%; in [18], 97.9%. Besides, the results for the growth in [19] and in [20] were 63.1% and 2.12% (active), respectively.

(Values after PubChem BioAssay (NCI).)
